According to paper PMC7862700, “An all-to-all approach to the identification of sequence-specific readers for epigenetic DNA modifications on cytosine”:

Tests used:
Experiment in all cases: DAPPL (digital affinity profiling via proximity ligation, sequencing); 10 mM Tris-HCl pH 7.5, 50 mM NaCl, 1 mM DTT, 4% glycerol, room temperature, 30 min; GST-TFs on glutathione beads, 16-mer random dsDNA library, 0.1% formaldehyde crosslink after washing; high values mean tight binding
FEV = target: T1, FEV (Homo sapiens, UniProt Q99581 1-238); settings: protein: recombinant; tags: N-terminal GST; dsDNA, one strand shown
T1 sequence: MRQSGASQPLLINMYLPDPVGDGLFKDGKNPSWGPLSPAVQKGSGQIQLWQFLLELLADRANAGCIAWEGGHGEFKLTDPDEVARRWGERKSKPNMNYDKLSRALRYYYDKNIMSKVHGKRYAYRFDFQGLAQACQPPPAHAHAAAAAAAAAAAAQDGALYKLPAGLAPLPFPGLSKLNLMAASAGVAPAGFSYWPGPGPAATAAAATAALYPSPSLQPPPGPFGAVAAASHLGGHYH
Summary of the method: (§1)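 Human transcription factors carrying a GST fusion were produced in yeast, bound to glutathione beads, tagged with DNA barcodes and pooled together with a tag-only sample. Each pool was held with 200 nmole of a random double-stranded 16-mer DNA library in Tris/NaCl/DTT/glycerol buffer for 30 min at room temperature, then washed, crosslinked in 0.1% formaldehyde, proximity-ligated with BsaI/T4 ligase (1 h, 37 °C), PCR-amplified and sequenced on an Illumina NextSeq500. Binding signal is the read frequency of each hexamer for a given factor divided by its frequency in the tag-only sample.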

ETV5 = ETV5 (Homo sapiens, UniProt P41161 1-510); settings: protein: recombinant; tags: N-terminal GST; dsDNA, one strand shown
Chain of ETV5 (P41161 whole entry): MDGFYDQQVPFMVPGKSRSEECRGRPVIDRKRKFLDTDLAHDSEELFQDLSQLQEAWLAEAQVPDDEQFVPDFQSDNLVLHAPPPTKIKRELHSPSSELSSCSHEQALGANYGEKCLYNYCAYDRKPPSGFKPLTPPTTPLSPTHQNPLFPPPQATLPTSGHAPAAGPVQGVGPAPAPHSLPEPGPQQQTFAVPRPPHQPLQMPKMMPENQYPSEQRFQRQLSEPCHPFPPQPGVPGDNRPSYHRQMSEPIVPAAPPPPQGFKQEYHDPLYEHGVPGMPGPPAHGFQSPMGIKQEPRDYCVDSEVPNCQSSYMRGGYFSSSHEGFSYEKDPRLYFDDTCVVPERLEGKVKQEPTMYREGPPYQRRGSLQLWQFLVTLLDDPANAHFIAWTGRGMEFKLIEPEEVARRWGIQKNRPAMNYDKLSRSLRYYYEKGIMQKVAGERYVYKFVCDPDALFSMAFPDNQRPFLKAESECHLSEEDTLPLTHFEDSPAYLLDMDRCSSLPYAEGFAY
Summary of the method: as §1

HSF1 = HSF1 (Homo sapiens, UniProt Q00613 1-529); settings: protein: recombinant; tags: N-terminal GST; chain copies: 3; dsDNA, one strand shown
Chain of HSF1 (Q00613 whole entry): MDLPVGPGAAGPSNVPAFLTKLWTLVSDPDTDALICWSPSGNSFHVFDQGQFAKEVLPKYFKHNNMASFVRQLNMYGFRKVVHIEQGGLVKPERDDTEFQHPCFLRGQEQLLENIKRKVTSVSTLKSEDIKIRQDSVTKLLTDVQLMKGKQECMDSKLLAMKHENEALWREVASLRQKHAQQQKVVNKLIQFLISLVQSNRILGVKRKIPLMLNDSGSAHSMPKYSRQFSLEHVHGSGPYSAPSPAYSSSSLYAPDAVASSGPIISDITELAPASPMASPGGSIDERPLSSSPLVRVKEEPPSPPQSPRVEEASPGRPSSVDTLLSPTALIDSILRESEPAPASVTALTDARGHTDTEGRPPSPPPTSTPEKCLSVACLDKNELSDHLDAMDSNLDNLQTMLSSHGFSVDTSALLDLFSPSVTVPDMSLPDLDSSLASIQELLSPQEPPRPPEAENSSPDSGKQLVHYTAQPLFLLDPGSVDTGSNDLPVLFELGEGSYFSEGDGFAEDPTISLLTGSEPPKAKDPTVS
Summary of the method: as §1

SPIC = target: T2, SPIC (Homo sapiens, UniProt Q8N5J4 1-248); settings: protein: recombinant; tags: N-terminal GST; dsDNA, one strand shown
T2 sequence: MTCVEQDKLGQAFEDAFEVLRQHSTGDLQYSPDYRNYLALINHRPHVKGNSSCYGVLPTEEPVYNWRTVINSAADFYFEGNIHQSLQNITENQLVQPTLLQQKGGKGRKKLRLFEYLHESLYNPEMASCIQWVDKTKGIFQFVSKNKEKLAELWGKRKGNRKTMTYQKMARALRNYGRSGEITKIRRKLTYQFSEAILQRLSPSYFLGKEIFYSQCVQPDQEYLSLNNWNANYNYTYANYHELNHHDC
Summary of the method: as §1

ELF4 = ELF4 (Homo sapiens, UniProt Q99607 1-663); settings: protein: recombinant; tags: N-terminal GST; dsDNA, one strand shown
Chain of ELF4 (Q99607 whole entry): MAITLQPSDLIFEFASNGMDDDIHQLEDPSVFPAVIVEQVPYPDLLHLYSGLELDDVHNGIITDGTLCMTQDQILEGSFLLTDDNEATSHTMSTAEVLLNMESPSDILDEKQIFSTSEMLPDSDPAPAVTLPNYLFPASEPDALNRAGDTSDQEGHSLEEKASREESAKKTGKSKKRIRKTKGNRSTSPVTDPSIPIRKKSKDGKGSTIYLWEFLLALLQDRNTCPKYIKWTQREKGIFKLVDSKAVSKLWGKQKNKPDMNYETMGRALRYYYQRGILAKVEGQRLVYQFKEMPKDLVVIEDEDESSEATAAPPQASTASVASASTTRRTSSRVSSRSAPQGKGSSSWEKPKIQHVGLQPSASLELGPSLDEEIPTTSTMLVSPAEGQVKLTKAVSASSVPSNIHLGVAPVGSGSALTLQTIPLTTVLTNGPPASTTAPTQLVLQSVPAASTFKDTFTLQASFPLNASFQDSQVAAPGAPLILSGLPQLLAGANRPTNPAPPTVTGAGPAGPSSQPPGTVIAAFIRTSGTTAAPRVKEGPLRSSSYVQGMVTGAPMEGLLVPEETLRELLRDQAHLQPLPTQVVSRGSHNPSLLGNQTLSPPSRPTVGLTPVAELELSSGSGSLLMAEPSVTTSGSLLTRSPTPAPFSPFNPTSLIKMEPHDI
Summary of the method: as §1

ELK4 = target: T3, ELK4 (Homo sapiens, UniProt P28324-2 1-405); settings: protein: recombinant; tags: N-terminal GST; dsDNA, one strand shown
T3 sequence: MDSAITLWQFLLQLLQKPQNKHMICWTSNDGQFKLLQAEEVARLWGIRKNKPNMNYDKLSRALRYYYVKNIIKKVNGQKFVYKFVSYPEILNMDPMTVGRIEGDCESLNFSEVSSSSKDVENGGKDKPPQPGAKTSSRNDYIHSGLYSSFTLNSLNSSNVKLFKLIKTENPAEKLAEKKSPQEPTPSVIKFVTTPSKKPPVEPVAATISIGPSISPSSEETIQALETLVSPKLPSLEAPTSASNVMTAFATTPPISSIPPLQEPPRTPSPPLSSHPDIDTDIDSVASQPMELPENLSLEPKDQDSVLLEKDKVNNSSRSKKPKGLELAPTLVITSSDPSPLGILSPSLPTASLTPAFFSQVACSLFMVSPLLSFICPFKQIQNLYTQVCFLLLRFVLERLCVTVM
Summary of the method: as §1

ETV2 = target: T4, ETV2 (Homo sapiens, UniProt O00321 1-342); settings: protein: recombinant; tags: N-terminal GST; dsDNA, one strand shown
T4 sequence: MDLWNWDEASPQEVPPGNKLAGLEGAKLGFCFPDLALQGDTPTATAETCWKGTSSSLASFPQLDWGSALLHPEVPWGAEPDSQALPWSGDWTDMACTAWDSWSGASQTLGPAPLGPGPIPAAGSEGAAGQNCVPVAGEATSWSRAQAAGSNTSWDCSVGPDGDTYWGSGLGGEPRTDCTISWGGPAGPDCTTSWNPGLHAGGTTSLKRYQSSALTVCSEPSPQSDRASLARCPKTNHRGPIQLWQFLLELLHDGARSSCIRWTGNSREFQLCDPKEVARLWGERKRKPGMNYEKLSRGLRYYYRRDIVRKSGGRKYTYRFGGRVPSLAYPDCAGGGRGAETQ
Summary of the method: as §1

ELF3 = target: T5, ELF3 (Homo sapiens, UniProt P78545 1-371); settings: protein: recombinant; tags: N-terminal GST; dsDNA, one strand shown
T5 sequence: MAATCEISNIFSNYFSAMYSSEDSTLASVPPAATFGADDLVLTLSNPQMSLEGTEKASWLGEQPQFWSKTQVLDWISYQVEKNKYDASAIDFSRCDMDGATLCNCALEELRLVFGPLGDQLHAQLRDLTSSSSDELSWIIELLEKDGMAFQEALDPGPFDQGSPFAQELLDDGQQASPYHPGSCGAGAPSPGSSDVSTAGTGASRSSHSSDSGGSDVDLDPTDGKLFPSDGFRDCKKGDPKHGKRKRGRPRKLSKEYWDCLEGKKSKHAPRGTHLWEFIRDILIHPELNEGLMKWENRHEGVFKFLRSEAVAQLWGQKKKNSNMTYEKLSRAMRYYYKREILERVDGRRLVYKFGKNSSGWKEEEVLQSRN
Summary of the method: as §1

CRX = CRX (Homo sapiens, UniProt O43186 1-299); settings: protein: recombinant; tags: N-terminal GST; dsDNA, one strand shown
Chain of CRX (O43186 whole entry): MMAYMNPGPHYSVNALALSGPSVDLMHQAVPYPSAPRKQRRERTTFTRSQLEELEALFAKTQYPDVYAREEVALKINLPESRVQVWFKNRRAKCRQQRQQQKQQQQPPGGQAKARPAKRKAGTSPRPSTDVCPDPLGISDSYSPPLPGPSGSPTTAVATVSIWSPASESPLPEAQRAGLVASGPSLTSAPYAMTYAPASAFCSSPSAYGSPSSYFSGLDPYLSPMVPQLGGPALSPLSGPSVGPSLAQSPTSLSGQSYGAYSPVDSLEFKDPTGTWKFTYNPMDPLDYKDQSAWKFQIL
Summary of the method: as §1

ETV1 = ETV1 (Homo sapiens, UniProt P50549 1-477); settings: protein: recombinant; tags: N-terminal GST; dsDNA, one strand shown
Chain of ETV1 (P50549 whole entry): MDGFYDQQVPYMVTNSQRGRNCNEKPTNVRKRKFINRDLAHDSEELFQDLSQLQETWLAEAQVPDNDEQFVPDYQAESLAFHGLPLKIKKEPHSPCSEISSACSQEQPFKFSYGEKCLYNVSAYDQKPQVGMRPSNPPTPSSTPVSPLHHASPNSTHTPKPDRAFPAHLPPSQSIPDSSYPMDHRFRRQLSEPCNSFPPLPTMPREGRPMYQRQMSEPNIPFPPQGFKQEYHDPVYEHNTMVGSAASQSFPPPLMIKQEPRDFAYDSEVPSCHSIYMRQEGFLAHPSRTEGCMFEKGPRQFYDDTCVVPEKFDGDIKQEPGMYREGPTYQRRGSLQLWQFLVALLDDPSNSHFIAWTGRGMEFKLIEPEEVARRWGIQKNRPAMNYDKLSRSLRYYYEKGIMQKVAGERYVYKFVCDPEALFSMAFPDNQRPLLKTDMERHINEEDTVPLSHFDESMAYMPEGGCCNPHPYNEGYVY
Summary of the method: as §1

TTACGG
binding signal (FEV): 1.22 fold enrichment (6-mer frequency, TF over GST control)
binding signal (ETV5): 1.27 fold enrichment (6-mer frequency, TF over GST control)
binding signal (HSF1): 1.43 fold enrichment (6-mer frequency, TF over GST control)
binding signal (SPIC): 1.26 fold enrichment (6-mer frequency, TF over GST control)
binding signal (ELF4): 1.25 fold enrichment (6-mer frequency, TF over GST control)
binding signal (ELK4): 1.19 fold enrichment (6-mer frequency, TF over GST control)
binding signal (ETV2): 1.36 fold enrichment (6-mer frequency, TF over GST control)
binding signal (ELF3): 1.35 fold enrichment (6-mer frequency, TF over GST control)
binding signal (CRX): 1.86 fold enrichment (6-mer frequency, TF over GST control)
binding signal (ETV1): 1.25 fold enrichment (6-mer frequency, TF over GST control)
